target: PTGFRN; assay: pooled miR-30 sensor sort-seq; sequence = guide strand; details: shRNA
Also: reference of the scale not given here.

| Sequence | sensor-assay potency score (higher = more potent) |
| --- | --- |
| TATTTTAGCGTCCAGTCCCCGT | -1.12 |
| TTGGAGAAGACATCCTTGCTTT | -0.201 |
| TTTAGTGTAACACACTTTGTTT | -0.905 |
| TTGAACATTTGTAGTGGCCTTG | -0.0806 |
| TTGGTCTGAAGGCTGGACGTTC | -0.683 |
| TTTTCTTGGATTTCCTGCCAGT | -0.278 |
| TTAAATATAGGACCTGAGGTTT | -1.13 |

target: PTGFR; assay: as above; details: shRNA

| Sequence | sensor-assay potency score (higher = more potent) |
| --- | --- |
| TTGTAGAAACACCAGGTCCTCG | -0.683 |
| TAACTAACTGAAATATTGCCAA | -0.195 |
| TTGACTGGCAAGCTTATAGAGA | -0.966 |
| TTTGATGTCTTCTGTGTTGTAG | 0.583 |
| TGCACAACAATGAAACACCAAG | -1.45 |
| TTTGACAAATTTCAAAACCTGA | -0.803 |
| TTTTATAGTCTCGATGTCCAAG | -0.668 |
| TCTGTGTTGTAGAAACACCAGG | -1.29 |
| TTGTGTTTGAAAGAAGCGCAGC | -0.804 |
| TTTAATGGAACTAAGCTCCCAA | 0.844 |
| TTTGTGACTCCAATACACCGCT | -0.161 |
| TTGCACAACAATGAAACACCAA | 0.0591 |

target: PTH2R; assay: as above; details: shRNA

| Sequence | sensor-assay potency score (higher = more potent) |
| --- | --- |
| TTAAGTAACACCTTAACTGAAT | -1.01 |
| TATATTGTGATTTGTCCACAGA | -0.718 |
| TTTAGATCCTAATTGCTCCTAT | 0.713 |
| TTTGCCAGAGATAAGCACCATG | -0.588 |
| TAAACTACTCCATTGACACTTG | -0.214 |
| TAAATAAACATCACAACAGCAA | -0.154 |
| TAAGCTGTGCATAAAATCCCAT | -0.0361 |
| TAGCTGCTAAGATCGGTGCTTG | -0.715 |
| TAGAATATCATCTCCCTGCCTC | -0.315 |
| TAGTGCAATGCAATCGTCTGAA | -0.115 |
| TTTCAGCACAAGGACAATCTGC | -0.513 |
| TAGAACTCTAACCGTATTCAGA | -0.533 |

target: PTPN7; assay: as above; details: shRNA

| Sequence | sensor-assay potency score (higher = more potent) |
| --- | --- |
| TCTTCTTCCAGTTGCTTGGGGC | -0.37 |
| TTGGCATTGATGTAATCTCCGT | -0.978 |
| TAGACAGACACGGCTCTGGGGA | -0.764 |
| TAGAACAGGAAACTGAAGCTCA | 0.0685 |
| TTGTCCTTACTGCTGCTGCTTC | -0.729 |
| TAGTGGACACATTTCTCCTTGC | -0.219 |
| TCTTGCCACACCATCTCCCAGA | -0.679 |
| TTCTGGTGTCTGATGGTCTGGC | -0.217 |
| TTCTTCTTCCAGTTGCTTGGGG | 0.0231 |

— the OligoGym collection
